p53null 39C kill: qHTS Screen for Compounds that Selectively Target Cancer Cells with p53 Mutations: Cytotoxicity of p53 Null Cells at the Nonpermissive Temperature. hit rate 0.97% among 55,000. AID 904, 2007. Potency, µM (highest dose often 46.1 µM), hits mostly cytotoxic. H1299 p53-null (neo) cells, 39C, ATPlite viability, 24 h; note: nearly all actives have a fitted effect of over 50% in size
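H1299 lung cancer cells, p53-null (H1299-neo) or expressing p53 A138V (H1299-p53A138V), were plated overnight at 37C, then exposed to compounds at up to 46 uM for 24 hr at 39C. Viability was read by ATP-based luminescence.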
OvCa metastasis: Primary qHTS assay for Inhibitors of ovarian cancer metastasis using an organotypic tumor microenvironment (TME) model; SKOV3ip1-GFP adhesion/invasion on 3D omental model, fluorescence; Potency, µM (highest dose often 45.8 µM), hits mostly inhibitors; hit rate 0.1% among 46,000; note: nearly all actives have a fitted effect of over 65% in size
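Adhesion/invasion was scored as fixed GFP-labeled SKOV3ip1 cell counts (488/509 nm), normalized to DMSO and tomatine controls. Cancer cells in serum-free medium, with four compound doses (0.36-46 umol/L), sat 2 hr at RT then 16 hr at 37 C on a 48 hr fibroblast/mesothelial/ECM culture.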
mTORC1 inh: Acumen qHTS Assay for Inhibitors of the mTORC1 Signaling Pathway in MEF (Tsc2-/-, p53-/-) Cells: Sytravon. Tsc2-/- p53-/- MEF, phospho-rpS6 immunofluorescence/PI, 24 h. hit rate 0.78% among 44,000. Potency, µM (highest dose often 38.3 µM), actives largely listed as inhibitors; note: nearly all actives have a fitted effect of over 50% in size
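Read-out: phospho-S6 Alexa-488 intensity over PI intensity per well, scored as % active cells using thresholds from rapamycin (7.5 nM) and DMSO controls. Tsc2-/-, p53-/- MEFs exposed to compound for 24 h; PI cell count recorded as viability.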
PMP22 txn prim: Cell-based coincidence reporter assay to measure PMP22 gene transcription in S16 Pmp22-F2sN cells - Primary screen | S16 Pmp22-F2sN Schwann cells, FLuc/NLuc coincidence luminescence, 24 h | Potency, µM (doses to about 57.5 µM), actives largely listed as inhibitors | hit rate 2% among 43,000; active = clear falling dose curves in both reporters; inconclusive = both reporters move, but less clearly or upward; inactive = either reporter flat; the % is the NLuc reporter signal
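qHTS, 1536-well. Cells seeded, compounds added by pin tool, 24 h 37C. Nano-Glo reagent 1 (lysis/FLuc), 10 min RT, read; Stop&Glo, 10 min RT, read NLuc.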
p53null 32C tox: qHTS Screen for Compounds that Selectively Target Cancer Cells with p53 Mutations: Cytotoxicity of p53 Null Cells at the Permissive Temperature | Potency, µM (series often up to 46.1 µM), actives largely listed as cytotoxic | AID 903, 2007 | H1299-neo p53 null cells, ATP luminescence, 24 h, 32C | hit rate 0.62% among 55,000; note: nearly all actives have a fitted effect of over 55% in size
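Cytotoxicity: H1299-neo (no p53), 32C, 24 h treatment. Concentrations up to 46 uM. Readout cellular ATP, luminescence. Normalization to DMSO basal and tamoxifen 100 uM maximal kill.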
S16 viability: Cell viability qHTS assay in S16 Pmp22-F2sN cells | Potency, µM (titrated, usually from 57.5 µM), usual class: cytotoxic | hit rate 0.48% among 43,000 | AID 1508642, 2021 | S16 Pmp22-F2sN Schwann cells (luciferase reporters placed in the Pmp22 gene) viability, CellTiter-Glo, 24 h; note: nearly all actives have a fitted effect of over 65% in size
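Luminescence from CellTiter-Glo, read by CCD camera after a 15 min room-temperature incubation, served as the viability signal. Reporter Schwann cells (S16 Pmp22-F2sN) had been treated with pin-transferred compounds for 24 h at 37C.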
Large screens that a line does not name were inactive. Compounds with a hit are over-represented: about 3.1% of the library has one in this group of screens. Unless noted, calls come from the whole dose curve; as a rule, active = well fitted curve in the direction sought with a large enough effect; inconclusive = small, poorly fitted or top-dose-only effect, or another doubt; inactive = no such curve, though single readings can be large; an effect the other way counts as inactive or inconclusive.

Cc1cc(C)c(NC(=O)C2CCN(c3nc4ccccc4n4cccc34)CC2)c(C)c1	p53null 39C kill inconclusive, mTORC1 inh 15µM
COc1ccc(-c2ccc(CCC(=O)O)n2-c2ccccc2O)cc1	mTORC1 inh 13µM
CCOC(=O)c1ccc(N2C(=O)c3n[nH]c(-c4ccco4)c3C2c2ccc(OCC)cc2)cc1 (configuration not stated)	OvCa metastasis inconclusive, mTORC1 inh 13µM, PMP22 txn prim inconclusive, S16 viability inconclusive
Clc1ccc(N2CCN(c3ncnc4c3nc3n4CCCC3)CC2)cc1	PMP22 txn prim 14.1µM, S16 viability inconclusive
CCOC(=O)c1c(C)oc2c(Cl)cc(NS(=O)(=O)c3ccc(Cl)c(C)c3)cc12	p53null 39C kill 5µM, OvCa metastasis inconclusive, PMP22 txn prim inconclusive
O=C(Cn1c(=O)c2ccccc2n(CC(=O)Nc2ccc(Cl)cc2)c1=O)NCCc1ccccc1	mTORC1 inh 16µM
Cc1ccc([C@@H]2O[C@H](CO)[C@@H](O)[C@H](O)[C@@H]2O)cc1Cc1ccc(-c2ccc(F)cc2)s1	none (no result: p53null 39C kill, mTORC1 inh, PMP22 txn prim, p53null 32C tox, S16 viability)
COC(=O)c1cc(C)nc2c1c(=O)nc(SCc1c(C)cc(C)cc1C)n2C1CC1	p53null 39C kill 13µM, PMP22 txn prim inconclusive, S16 viability inconclusive
O=C(Nc1nc2c(F)cccc2s1)c1ccc2c(c1)OCCO2	p53null 39C kill inconclusive, PMP22 txn prim inconclusive, p53null 32C tox 3.98µM
CCCCc1nn2c(=O)cc(COC(=O)c3cccc(NC(=O)c4cccc(C)c4)c3)nc2s1	PMP22 txn prim inconclusive
COc1ccc2nc(C)cc(Nc3ccc(Cl)c(Cl)c3)c2c1	p53null 39C kill 12.6µM, OvCa metastasis inconclusive, mTORC1 inh inconclusive, PMP22 txn prim inconclusive, p53null 32C tox inconclusive, S16 viability inconclusive
CN[C@@H]1CN(c2ccc3c(=O)c(C(=O)O)cn(-c4nccs4)c3n2)C[C@@H]1OC	none (no result: p53null 39C kill, mTORC1 inh, PMP22 txn prim, p53null 32C tox, S16 viability)
NC(=O)c1ncn([C@@H]2O[C@H](CO)[C@@H](O)[C@@H]2O)n1	none (no result: p53null 39C kill, mTORC1 inh, PMP22 txn prim, p53null 32C tox, S16 viability)
O=C(Cn1c(=O)c2ccccc2n(CC(=O)Nc2ccccc2F)c1=O)NCCc1ccccc1	none
Cc1ccnc(NC(=O)/C=C/c2cccs2)c1	p53null 32C tox 10µM (no result: p53null 39C kill, OvCa metastasis, mTORC1 inh, PMP22 txn prim, S16 viability)
O=C(CSc1nc2c([nH]c3ccccc32)c(=O)n1-c1ccccc1)c1ccccc1	none
Cc1nc(-c2cccc(NC(=O)Nc3ccc([N+](=O)[O-])cc3)c2)no1	mTORC1 inh inconclusive, PMP22 txn prim inconclusive, S16 viability 28.2µM
COc1cccc(C(=O)Nc2ccc(Cl)c(-c3nc4ccccc4[nH]3)c2)c1	PMP22 txn prim inconclusive
Cc1ccc(-n2ncc(C(=O)NCCCN3CCc4ccccc4C3)c2C2CCN(C(=O)OC(C)(C)C)CC2)c(C)c1	p53null 39C kill inconclusive, mTORC1 inh 9.3µM, PMP22 txn prim inconclusive, S16 viability inconclusive
CCN1C[C@H](C)n2c(c(O)c3c(=O)n(Cc4ccc(F)c(Cl)c4)nc(C(=O)NC)c32)C1=O	none (no result: p53null 39C kill, mTORC1 inh, PMP22 txn prim, p53null 32C tox, S16 viability)
Nc1ccc(C(=O)c2cc3c(ccc4ccccc43)[nH]2)cc1	none (no result: p53null 39C kill, mTORC1 inh, PMP22 txn prim, p53null 32C tox, S16 viability)
Nc1ccc(C(=O)Nc2cccc(-c3nc(N4CCOCC4)c4oc5ncccc5c4n3)c2)cn1	none (no result: p53null 39C kill, mTORC1 inh, PMP22 txn prim, p53null 32C tox, S16 viability)
Cc1ccc(NC(=O)N2CCc3ccccc32)cc1	p53null 39C kill 5.01µM, p53null 32C tox 5.62µM (no result: OvCa metastasis, mTORC1 inh, PMP22 txn prim, S16 viability)
